Rows were chosen to be rich in hits. Some 2.3% of all compounds tested hit in one or more screens of this group.
HepG2 viability: HepG2 cytotoxicity, counter-screen for TGF-b inhibitors; Potency, µM (doses to about 46.1 µM), without a hit: top-dose activity change, negative = cytotoxicity, actives largely listed as cytotoxic; HepG2 CAGA-GFP viability, ATP luminescence, 18 h; actives 0.76% (n = 410,000)
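HepG2 CAGA-GFP cells (1000/well, DMEM with 1% FBS) received compound, then TGF-beta at 500 pg/mL final, and were incubated 18 hours at 37 degrees C. Viability was read by CellTiter-Glo luminescence. Media-only wells were set as complete cell-killing and DMSO as no toxicity.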
TGFb SMAD3 inh: inhibitors of TGF-b signaling. HepG2 CAGA-GFP TGF-b/SMAD3 reporter, GFP fluorescence, 18 h; TGF-beta stimulated, 500 pg/mL final. Potency, µM (top dose mostly 46.1 µM), without a hit: top-dose activity, negative = inhibition, usual class: inhibitors. actives 1.2% (n = 410,000). AID 588855; further: on the % scale 0 is the no-effect control and ±100 the full control effect; nearly all actives have a fitted effect of over 65% in size
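Cell-based qHTS in HEPG2 carrying a CAGA-GFP Smad reporter; compounds added before 500 pg/mL final TGF-beta, 18 h incubation at 37 degrees C, GFP fluorescence quantified per cell by imaging cytometry.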
ATXN2 expr inh: ATXN2 expression inhibition | HEK-293 ATXN2-luciferase reporter, luminescence, 24 h | Potency, µM (highest dose often 57 µM), without a hit: at the highest dose activity change, negative = inhibition, most hits filed as inhibitors | actives 0.72% (n = 360,000); further: on the % scale 0 is the no-effect control and ±100 the full control effect; nearly all actives have a fitted effect of over 55% in size
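ATXN2-luciferase reporter cells (luciferase flanked by upstream and downstream ATXN2 gene portions) were treated 24 h at 37 °C with compounds at up to 57 uM. SteadyGlo luminescence gave expression; GF-AFC fluorescence gave viability.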
S2 tox: reduces viability in counter-screen for ATXN expression inhibitors; actives 0.49% (n = 400,000); S2 cells (HEK-293 line with an ATXN2-luciferase reporter) viability, CellTiter-Fluor protease fluorescence, 24 h; Potency, µM (top dose mostly 56.7 µM), actives largely listed as cytotoxic; further: nearly all actives have a fitted effect of over 40% in size
An asterisk follows results filed as active; i = inactive; ? = inconclusive; . = not tested or not shown; ! = repeats disagree. The call rests on the fitted dose curve; in most records, active means well fitted curve in the direction sought with a large enough effect; inconclusive means small, poorly fitted or top-dose-only effect, or another doubt; inactive means no such curve, though single readings can be large; an effect the other way counts as inactive or inconclusive. Potency means the concentration at half of the fitted maximal effect.

SMILES	HepG2 viability	TGFb SMAD3 inh	ATXN2 expr inh	S2 tox
CC1=Nc2cc(C(=O)NCCc3ccc(Cl)cc3)ccc2Sc2ccc(C)cc21	-17.4%	8.91µM*	.	.
Cc1cc(-c2ccccc2)nc(N/N=C/c2ccc(O)cc2O)n1	-26.2%	?	?	?
C=CCNc1nc(NCCNC(C)=O)c2sc(-c3ccccc3)cc2n1	-8.4%	11.8%	-14.7%	?
CCN1CCN(c2ncnc3c2cnn3-c2cc(Cl)ccc2C)CC1	0.3%	11.5%	-19.9%	?
COCCCNC(=S)N/N=C/c1ccccc1O	-57.5%	1.78µM*	.	?
CCN(CC)CCN(C(=O)CCS(=O)(=O)c1ccccc1)c1nc2cc(C)cc(C)c2s1	17.8µM*	15.8µM*	-29.6%	i
Cc1nn(-c2ccc(F)cc2)c(-n2cccc2)c1C(=O)NCCCN1CCN(c2cccc(Cl)c2)CC1	17.8µM*	11.2µM*	?	?
Cc1[nH]c2ccccc2c1/C=C/c1cnc2ccccc2n1	-30.1%	-28.1%	.	.
CC(C)(C)C(=O)Nc1ccc(NC(=O)c2ccco2)nc1	-10.2%	14.4%	0.891µM*	i
COc1ccc(OC)c(C=C2CCc3ccccc3C2=O)c1	3.1%	-22.9%	0.1%	?
CCOc1ccc(CCN2C(=O)C(=O)N([C@@H](Cc3ccc(O)cc3)CN3CCC[C@H]3CN3C(=O)C(=O)NC[C@@H]3Cc3ccccc3)C[C@@H]2Cc2ccc(O)cc2)cc1	.	.	5.5%	i
CCCc1nc2ccc(NC(=O)c3cccs3)cc2c(=O)n1Cc1ccc(Cl)cc1	-0.3%	-23.0%	.	?
C#CCOCCOCCOCCNc1nc(N2CCN(C(=O)C(Cc3cc4ccccc4[nH]3)n3cc(C(N)Cc4ccc(O)cc4)nn3)CC2)nc(N2CCN(C(=O)C(Cc3cc4ccccc4[nH]3)n3cc(C(N)Cc4ccc(O)cc4)nn3)CC2)n1 (centres undefined)	0.6%	-16.0%	?	31.6µM*
C#CCOCCOCCOCCNc1nc(N2CCN(C(=O)CCCCCCCCCCNC(=O)Cn3cc(CCCCCN)nn3)CC2)nc(N2CCN(C(=O)CCCCCCCCCCNC(=O)[C@H]([C@@H](C)CC)n3cc(CCCCCN)nn3)CC2)n1	-115.5%	?	?	22.4µM*
COc1ccc(NC(=O)CCCS(=O)(=O)c2nc(-c3ccccc3OC)cc(C(F)(F)F)n2)c(OC)c1	-5.2%	-11.3%	6.4%	i
C/C(=N\OCc1ccc(C#N)cc1)c1ccccc1	5.9%	20.5%	64.3%	i
CCCN1C(=O)C(Cc2nc3ccccc3c(=O)n2CC)c2cc(Br)ccc21 (centres undefined)	-30.3%	7.94µM*	.	.
O=S(=O)(NCC(c1ccco1)S(=O)(=O)c1cccs1)c1ccc(Cl)cc1 (centres undefined)	-25.6%	?	.	.
Cc1ccc2nccnc2c1	5.62µM*	8.91µM*	.	.
CCCN(C(=O)Cn1nc(Cc2cccnc2)c2ccccc2c1=O)c1ccc(C(C)C)cc1	12.6µM*	20µM*	.	.
Oc1c(C(c2ccc(Cl)cc2Cl)N2CCN(Cc3ccccc3)CC2)sc2nc(-c3ccco3)nn12 (centres undefined)	15.8µM*	?	-9.0%	?
O=C(NCc1ccccc1)c1nc(S(=O)(=O)Cc2ccc(F)cc2)ncc1Cl	-112.4%	?	.	.
CCCCC[C@@H](C)N1C[C@H](COCc2ccccc2)Oc2cc(N3CC[C@@H](N(C)C)C3)ccc2S1(=O)=O	.	.	?	25.1µM*
Cc1ccc(NC(=O)CCC(=O)N/N=C/c2ccccc2O)cc1	-22.2%	-29.7%	.	?
Cc1ccccc1-n1cc(-c2ccccc2)nc1SCC(=O)Nc1ccc(F)cc1	-2.8%	?	-23.1%	i
SMILES	HepG2 viability	TGFb SMAD3 inh	ATXN2 expr inh	S2 tox
CC(=O)Nc1nc2ccccc2n1Cc1ccc(Cl)cc1	-27.0%	?	17.8µM*	25.1µM*
Cc1ccc(C(=O)c2c(C)oc3c2C(=O)C(=O)c2ccccc2-3)cc1	-62.1%	?	?	.
O=C1/C(=C/c2ccc(N3CCOCC3)o2)SC(=Nc2ccccc2)N1CCc1c[nH]c2ccccc12	12.6µM*	-0.9%	17.8µM*	?
COc1ccc(Cl)cc1C(=O)Nc1ccccc1N1CCN(C(=O)C(C)C)CC1	-10.4%	0.6%	22.4µM*	?
NC(=O)Nc1cc(-c2ccc(CN3CCOCC3)cc2)sc1C(N)=O	.	.	27.2%	.
CCOc1ccc(NC2=CC(=O)CCC2)cc1	-7.5%	3.1%	-6.0%	i
OC(COCC(F)(F)C(F)(F)C(F)(F)C(F)F)Cn1c2ccc(Cl)cc2c2cc(Cl)ccc21 (centres undefined)	-117.4%	10µM*	?	?
C[C@@H]1CN(Cc2ccc3c(c2)CN(Cc2coc4ccccc4c2=O)CCO3)C[C@H](C)O1	.	.	.	i
C=CCC[C@@H](Cc1ccc(F)cc1)C(=O)OC[C@@H](Cc1c[nH]c2ccccc12)NC(=O)[C@@H](CC=C)CC(=O)NCCO	-71.5%	?	?	31.6µM*
O=C(NNC(=O)c1ccccc1OCc1ccc(F)cc1)c1ccccc1O	-17.6%	?	15.8µM*	?
Cc1oc(-c2cccc(NC(=O)c3ccccn3)c2)nc1CNC(=O)c1ccc(C(F)(F)F)cc1	.	.	.	i
O=C1NC(c2cccc3ccccc23)Nc2ccc(Cl)cc21 (centres undefined)	-5.6%	3.98µM*	?	?
Cc1oc2c(c1C(=O)c1ccc(Cl)cc1)C(=O)C(=O)c1ccccc1-2	9.9%	-6.7%	5.62µM*	7.08µM*
O=C(Nc1ccc(N2CCOCC2)cc1)c1cnccn1	-7.7%	-4.2%	2.51µM*	i
CCOC(=O)c1ccc(N2C(=O)c3n[nH]c(C)c3C2c2ccc(OC)cc2OC)cc1 (centres undefined)	-55.0%	?	-17.5%	i
Brc1ccc2c(ccc[n+]2CCc2ccccc2)c1	-10.2%	-5.3%	.	.
COc1ccc(-n2c(=O)c3c4c(sc3n(Cc3ccccc3Cl)c2=O)CCC4)c(OC)c1	3.8%	-21.6%	-1.5%	?
O=c1[nH]c(=O)n([C@H]2C[C@@H](O)[C@@H](CO)O2)cc1I	.	.	-0.2%	.
COc1ccc(NC(=O)c2c(C)oc3ccc(O)c(CN4CCC(C)CC4)c23)cc1Cl	10µM*	12.6µM*	-19.4%	14.1µM*
CCN1/C(=C/C=C/c2sc3ccccc3[n+]2CC)Sc2ccccc21	-32.1%	?	7.08µM*	11.2µM*
COc1ccc(-c2n[nH]c(C(F)(F)F)c2-c2cc3ccccc3o2)c(O)c1	12.6µM*	?	?	?
COc1ccc(C(=O)Nc2ccc(O)c3c(=O)cc(-c4cccc(Cl)c4)oc23)cc1	-6.2%	-1.3%	-18.6%	4.47µM*
O=Cc1c(Cl)nc2ccccn2c1=O	0.562µM*	?	18.1%	i
Cc1cc2ccccc2c[n+]1CC(=O)c1ccc(F)cc1	-1.5%	-18.2%	.	.
NC1=NC[C@H](Cc2ccccc2)N1CCCCC1CCCCC1	-105.4%	?	25.1µM*	?
Cc1ccc(N2CC(C(=O)Nc3nccs3)CC2=O)cc1Cl (centres undefined)	-42.6%	-1.1%	6.31µM*	i
Fc1ccc(Nc2nc(SCc3cccc(Cl)c3)nc3ccccc23)cc1	-107.5%	?	.	.
CC1(c2nnc(-c3cccc(Cl)c3)o2)CC(c2ccc(Cl)cc2)=NO1 (centres undefined)	-10.0%	15.8µM*	1.8%	i
